From PubChem BioAssay (NCI)
About 83,000 compounds went through this panel and 20% of them were active in at least one assay; those are over-represented in the sample as a whole.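 Each cell line was grown in a 96-well plate and treated with one concentration of compound for 48 hours. Values below 10 were considered active.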 A number with no mark means an inactive call. Calls of active or inactive are those of the source.

What follows are compounds tested on SN12C renal (assay: NCI-60 one-dose screen, 48 h (100 = growth as untreated, 0 = no growth, -100 = all killed)). Details: 10 µM unless noted.
Protocol: Growth inhibition of the SN12C human tumor cell line is measured as a screen for anti-cancer activity. Cells are grown in 96 well plates and exposed to the test compound for 48 hours. Compounds are tested at a single concentration, which is 10^-5 M for most compounds. The reported endpoint is percent growth (GI% or GIPRCNT), where numbers from 0 - 100% represent growth inhibition, and numbers from -100% - 0 represent cell death. For example, a value of 40 represents 60% growth inhibition. A value of 0 means no net growth occurred over the course of the experiment. A value of -40 indicates 40% of cells at the beginning of the experiment died by the end of the experiment. A value of -100 means all cells are dead at the end of the experiment.
NCI-60 Human Tumor Cell Lines Screen was performed using the standard one-dose NCI protocol, which is described in more detail at https://dtp.cancer.gov/discovery_development/nci-60/default.htm.
Compounds with GIPRCNT values below 10 were considered active. Activity score was based on GIPRCNT using the following formula: […]
Score is 0 for GIPRCNT values of 100 or above, 50 for GIPRCNT values of 0, and 100 for GIPRCNT values of -100.

| Structure (SMILES) | growth |
| --- | --- |
| O=C(Nc1cccc(-n2cc(-c3ccncc3)c(-c3ccc(Cl)c(O)c3)n2)c1)Nc1cccc(C(F)(F)F)c1 | 14.6% |
| O=C(O)COc1ccc(-c2cssc2=S)cc1 | 103% |
| O=[N+]([O-])c1cc(S(=O)(=O)Oc2ccccc2)ccc1Cl | 29.6% |
| O=C(CN1CCN(c2cc3c(cc2F)c(=O)c(C(=O)N/N=C/c2ccccc2O)cn3C2CC2)CC1)N/N=C\c1ccccc1O | 24.7% |
| CCN(CC)CCOc1ccc(/C(=C(/C)c2ccccc2)c2ccc(OC(C)=O)cc2)cc1 | 93.6% |
| CCn1c2ccccc2c2cc(NC(=O)Nc3ccc([N+](=O)[O-])cc3C)ccc21 | 55.6% |
| C=C1C(=O)O[C@@H]2[C@@H]3O[C@@](C)(CC/C=C(\C)CCC[C@@H]2C)[C@H](O)C[C@@H]13 | 47.3% |
| CCN(CC)c1ccc(N=O)cc1 | 56.3% |
| NC(N)=Nc1nc2ccccc2o1 | 110% |
| CC(C)C(C(=O)NCCN1CCOCC1)N1C(=O)/C(=C/c2ccc(Br)cc2)SC1=S (stereo not given) | 93.8% |
| Nc1cccc(Cl)c1N | 112% |
| CCOC(=O)NNC(=S)Nc1ccccc1 | 99% |
| CC1(c2ccc(Cl)cc2)OC(=O)CC(=O)O1 | 102% |
| O=c1[nH]c(Nc2ccc(S(=O)(=O)O)cc2)nc2nc(Nc3ccc(NC(=S)Nc4ccccc4)cc3)nc(-c3ccc(O)cc3O)c12 | 98.5% |
| COc1ccc(C(=O)N2NC(=O)/C(=C/c3ccccc3F)N=C2c2ccccc2)cc1 | 99% |
| O=C(Nc1ccncc1)C(=O)c1cn(S(=O)(=O)c2ccccc2F)c2ccccc12 | 33.8% |
| COc1ccc(C(=O)c2cc(OC)c(OC)c(OC)c2OC)cc1O | 40.5% |
| COc1ccc(-c2c(-c3cc(OC)c4c(c3)OCO4)noc2N)cc1 | 22.9% |
| O=C(Nc1cccc(-n2cc(-c3ccncc3)c(-c3ccc(Cl)c(O)c3)n2)c1)Nc1ccc(Cl)c(Cl)c1 | 18% |
| COc1ccc2cc(-c3ccc(-c4ccc(C(=N)N)cc4)s3)ccc2c1 | 99.7% |

| Structure (SMILES) | growth |
| --- | --- |
| FC(F)(F)c1cccc(-c2cn3c(ccc4ccccc43)n2)c1 | 97% |
| O=[N+]([O-])c1cnc(Sc2ccncn2)s1 | 63.6% |
| CCOC(=O)c1ccc(NC(=O)N2CC(C)OC(C)C2)cc1 (stereo not given) | 97.4% |
| COc1ccc(-n2c(-c3ccccc3)c(-c3ccccc3)c3c(SCC(=O)N/N=C/c4ccc(Cl)cc4)ncnc32)cc1 | 99% |
| NC1=C(/C(N)=N/O)C(c2ccccc2)c2ccc3ccccc3c2O1 (stereo not given) | 24.2% |
| CN(C)c1ncnc2c1ccn2C1OC(CO)C(O)C1O (stereo not given) | 17.8% |
| CCOC(=O)CN1/C(=N/c2sc3c(c2C(=O)OCC)CCN(C(=O)OCC)C3)SC(=O)/C1=C\C(=O)OC | 85.7% |
| NNc1cccc(/C=C/c2ccccc2)cc1=O | 71.6% |
| COc1cc(-c2nn(-c3cccc(NC(=O)c4ccc(N5CCOCC5)c(C(F)(F)F)c4)c3)cc2-c2ccncc2)ccc1Cl | 31% |
| N[C@H]1CN(C(=O)c2cc3cc(Br)c(F)c(F)c3[nH]2)C[C@@H]1O | 95.7% |
| C=C1C(=O)O[C@H]2[C@H]1CC/C(Cn1cc(CNC(=O)/C=C/c3c[nH]c4ccccc34)nn1)=C\CC[C@@]1(C)O[C@@H]21 | 88.4% |
| O=[N+]([O-])c1cc(Cl)c2[nH]c3c(Cl)cc([N+](=O)[O-])cc3c2c1 | 2.7% (active) |
| CC(C)(C)n1cc(-c2ccnc(NCCCNS(=O)(=O)c3ccccc3)c2)c(-c2cccc(O)c2)n1 | 52.8% |
| COc1cc(-c2nn(-c3cccc(NC(=O)c4ccc(Cl)c(C(F)(F)F)c4)c3)cc2-c2ccncc2)ccc1Cl | 57.3% |
| Cc1c(C(N)=O)sc2c1c(=O)n(Cc1ccccc1)c1nnc(Nc3ccccc3)n21 | 99.2% |
| CCO/C=N/C1=C(C#N)C(c2ccc(Cl)cc2)c2c(c3ccc(C)cc3[nH]c2=O)O1 (stereo not given) | 85.5% |
| COc1cc(-c2nc(-c3nc4ccc(Cl)cc4[nH]3)cc3c2[nH]c2ccccc23)cc(OC)c1OC | 66.1% |
| CCCCCCCCCCCCNC(=O)[C@H]1CSC(c2cc(Br)cs2)N1 (stereo not given in full) | -53.5% (active) |
| COc1ccc2c(c1)NC1=C(C(=O)OC1)C2c1cc(OC)c2c(c1)OCO2 (stereo not given) | 26.4% |
| c1ccc(-c2nc(N3CCNCC3)c3nc(-c4ccccc4)oc3n2)cc1 | -92.2% (active) |
